# Test results from publication PMC11062922 (Nature Chemical Biology, 2023).
# Where two headings read alike, the source gives them in different places.
# What was measured:
# Set-up in all cases: species or system human, MV4-11 + K-562 + COLO205 + SK-N-BE2 + OVCAR-8
# GSK3A = details: read-out: apparent Kd, compound concentrations: 100 nM and 1000 nM (sheet 'Samples'), n = 1
# GSK3B = details: read-out: apparent Kd, compound concentrations: 100 nM and 1000 nM (sheet 'Samples'), n = 1
# ICK = details: read-out: apparent Kd; compound concentrations: 100 nM and 1000 nM (sheet 'Samples'), CATDS: 0.173475626531951; n = 1
# PRKCD = details: read-out: apparent Kd, compound concentrations: 100 nM and 1000 nM (sheet 'Samples'), n = 1
# PRKCQ = details: read-out: apparent Kd, compound concentrations: 100 nM and 1000 nM (sheet 'Samples'), n = 1
# PRKCA = details: read-out: apparent Kd; compound concentrations: 100 nM and 1000 nM (sheet 'Samples'), CATDS: 0.213712947404604; n = 1
# PRKCB = details: read-out: apparent Kd; compound concentrations: 100 nM and 1000 nM (sheet 'Samples'), CATDS: 0.109320974178185; n = 1
# RPS6KA6 = details: read-out: apparent Kd; compound concentrations: 100 nM and 1000 nM (sheet 'Samples'), CATDS: 0.131410075991204; n = 1
# HSPE1 = details: read-out: apparent Kd; compound concentrations: 100 nM and 1000 nM (sheet 'Samples'), CATDS: 0.26304172030338102; n = 1
# PGK1 = details: read-out: apparent Kd; compound concentrations: 100 nM and 1000 nM (sheet 'Samples'), CATDS: 0.76516694172770505; n = 1
# PKM = details: read-out: apparent Kd; compound concentrations: 100 nM and 1000 nM (sheet 'Samples'), CATDS: 0.19798813046119201; n = 1
# RAN = details: read-out: apparent Kd; compound concentrations: 100 nM and 1000 nM (sheet 'Samples'), CATDS: 0.17121500690258801; n = 1
# JAK2 = details: read-out: apparent Kd, n = 1
# MAPK10 = details: read-out: apparent Kd; compound concentrations: 100 nM and 1000 nM (sheet 'Samples'), CATDS: 0.124709728908191; n = 1
# MAPK11 = details: read-out: apparent Kd, compound concentrations: 100 nM and 1000 nM (sheet 'Samples'), n = 1
# MAPK14 = details: read-out: apparent Kd; compound concentrations: 100 nM and 1000 nM (sheet 'Samples'), CATDS: 0.47843238213420702; n = 1
# MAPK8 = details: read-out: apparent Kd; compound concentrations: 100 nM and 1000 nM (sheet 'Samples'), CATDS: 7.6573616533716707E-2; n = 1
# MAPK9 = details: read-out: apparent Kd; compound concentrations: 100 nM and 1000 nM (sheet 'Samples'), CATDS: 9.6122690538123806E-2; n = 1
# MAPKAPK2 = details: read-out: apparent Kd; compound concentrations: 100 nM and 1000 nM (sheet 'Samples'), CATDS: 0.314538074262177; n = 1
# NLK = details: read-out: apparent Kd; compound concentrations: 100 nM and 1000 nM (sheet 'Samples'), CATDS: 8.6125216910038493E-2; n = 1
# NUAK1 = details: read-out: apparent Kd; compound concentrations: 100 nM and 1000 nM (sheet 'Samples'), CATDS: 9.4194293053738595E-2; n = 1
# PIK3CA = details: read-out: apparent Kd; compound concentrations: 100 nM and 1000 nM (sheet 'Samples'), CATDS: 0.76689409603513903; n = 1
# PIM2 = details: read-out: apparent Kd; compound concentrations:100 nM and 1000 nM (sheet 'Samples'); n = 1
# LIMK1 = details: read-out: apparent Kd; compound concentrations: 100 nM and 1000 nM (sheet 'Samples'), CATDS: 0.71485033586555802; n = 1
# LIMK2 = details: read-out: apparent Kd; compound concentrations: 100 nM and 1000 nM (sheet 'Samples'), CATDS: 0.38445187661018698; n = 1
# MAP2K1 = details: read-out: apparent Kd; compound concentrations: 100 nM and 1000 nM (sheet 'Samples'), CATDS: 0.27931983910668101; n = 1
# RET = details: read-out: apparent Kd; compound concentrations: 100 nM and 1000 nM (sheet 'Samples'), CATDS: 0.41481657466373201; n = 1
# MAP2K2 = details: read-out: apparent Kd; compound concentrations:100 nM and 1000 nM (sheet 'Samples'); n = 1
# NQO1 = details: read-out: apparent Kd; compound concentrations:100 nM and 1000 nM (sheet 'Samples'); n = 1
# PIK3CB = details: read-out: apparent Kd; compound concentrations:100 nM and 1000 nM (sheet 'Samples'); n = 1
# PIK3CD = details: read-out: apparent Kd; compound concentrations: 100 nM and 1000 nM (sheet 'Samples'), CATDS: 0.441724722045092; n = 1
smiles,measurement,setting,value
Cn1cc(C2=C(c3cn(CCO)c4ccccc34)C(=O)NC2=O)c2ccccc21 [RO0318036-000],potency estimated from few doses,GSK3A; CATDS: 0.34431860248680501,263 nM
same,potency estimated from few doses,GSK3B; CATDS: 0.35306232464093901,252 nM
same,potency estimated from few doses,ICK,1120 nM
same,potency estimated from few doses,PRKCD; CATDS: 0.14509929843566999,1970 nM
same,potency estimated from few doses,PRKCQ; CATDS: 0.15135413462946001,1700 nM
Cn1cc(C2=C(c3cn(CCCCCN)c4ccccc34)C(=O)NC2=O)c2ccccc21 [RO0317843-000],potency estimated from few doses,GSK3A; CATDS: 0.120915323717963,500 nM
same,potency estimated from few doses,GSK3B; CATDS: 0.12552661641342699,455 nM
same,potency estimated from few doses,PRKCA,159 nM
same,potency estimated from few doses,PRKCB,666 nM
same,potency estimated from few doses,PRKCD; CATDS: 0.13254198888423899,398 nM
same,potency estimated from few doses,PRKCQ; CATDS: 0.26439518938370499,114 nM
same,potency estimated from few doses,RPS6KA6,407 nM
Cn1cc(C2=C(c3cn(C)c4ccccc34)C(=O)NC2=O)c2ccccc21 [RO0317208-000],potency estimated from few doses,HSPE1,475 nM
same,potency estimated from few doses,PGK1,47 nM
same,potency estimated from few doses,PKM,1120 nM
same,potency estimated from few doses,RAN,1970 nM
O=c1c(Oc2ccc(F)cc2F)cc2cnc(NC3CCOCC3)nc2n1C1CCS(=O)(=O)CC1 [RO5036538-000],potency estimated from few doses,"JAK2; compound concentrations: 100 nM and 1000 nM (sheet 'Samples'), CATDS: 0.12292389109729",230 nM
same,potency estimated from few doses,MAPK10,221 nM
same,potency estimated from few doses,MAPK11; CATDS: 7.2010910388864605E-2,1420 nM
same,potency estimated from few doses,MAPK14,13.9 nM
same,potency estimated from few doses,MAPK8,1060 nM
same,potency estimated from few doses,MAPK9,462 nM
same,potency estimated from few doses,MAPKAPK2,28.2 nM
same,potency estimated from few doses,NLK,667 nM
same,potency estimated from few doses,NUAK1,493 nM
NC(=O)c1sc(-n2cnc3cc(C(F)(F)F)ccc32)cc1OCc1ccccc1Br [GW853609X],potency estimated from few doses,"JAK2; compound concentrations: 100 nM and 1000 nM (sheet 'Samples'), CATDS: 0.37091451707305101",1140 nM
same,potency estimated from few doses,PIK3CA,204 nM
Cl.Nc1c(C(=O)c2cccc(C#CCN3CCOCC3)c2)cnn1-c1ccc(F)cc1 [RO1153320-001],potency estimated from few doses,"JAK2; compound concentrations: 100 nM and 1000 nM (sheet 'Samples'), CATDS: 0.47869568713999899",815 nM
same,potency estimated from few doses,MAPK11; CATDS: 0.52328893159992096,682 nM
CC(=O)N[C@@H](Cc1ccc(OP(=O)(O)O)cc1)C(=O)N[C@H]1CCC(=O)N2CCC[C@@H](C(=O)NCc3ccccc3)N2C1=O [RO0324253-000],potency estimated from few doses,JAK2; compound concentrations:100 nM and 1000 nM (sheet 'Samples'),712 nM
same,potency estimated from few doses,PIM2,1770 nM
CCCCN(Cc1ccccc1)C(=O)c1ccc(S(=O)(=O)Nc2ccccc2)cc1 [TH257],potency estimated from few doses,LIMK1,578 nM
same,potency estimated from few doses,LIMK2,2320 nM
COc1cc2c(Nc3cccc(NC(=O)c4ccccc4)c3)ncnc2cc1OCCCN1CCOCC1 [GSK223810A],potency estimated from few doses,MAP2K1,2310 nM
same,potency estimated from few doses,MAPK11; CATDS: 0.33231746948784902,1550 nM
same,potency estimated from few doses,RET,1030 nM
Cc1c(Cn2c(C)nn3c(=O)cc(N4CCOC(C)C4)nc23)cccc1C(F)(F)F (stereo not shown) [GSK2344444A],potency estimated from few doses,MAP2K2,1810 nM
same,potency estimated from few doses,NQO1,1560 nM
same,potency estimated from few doses,PIK3CB,13.4 nM
same,potency estimated from few doses,PIK3CD,20 nM
